Experimental data as given in PubChem BioAssay AID624297 (National Center for Advancing Translational Sciences (NCATS), 2012).
The whole screen tested about 340,000 compounds, of which about 6,200 (1.8%) were called active. Roughly 10% stayed inconclusive and do not appear here. The full list was thinned out, with actives kept by preference. A number with no mark means an inactive call. Calls come from the whole dose curve; as a rule, active = well fitted activation curve with a large enough effect; inconclusive = small, poorly fitted or top-dose-only effect; inactive = no such curve, though single readings can be large or run the other way.

Test: A quantitative high throughput screen for small molecules that induce DNA re-replication in SW480 colon adenocarcinoma cells. For re-replication activation: % of control where 0% means no effect. Note: nearly all actives have a fitted effect of over 55% in size.
Details: Hoechst DNA content imaging, 48 h; series mostly up to 46.1 µM; re-replication activation: at the top concentration
In short: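 First, 250 cells per well were seeded. Next, compound or vehicle (23 nL) was pinned in, plates sat 48 hr at 37 C. Finally Hoechst was added for 40 min before fluorescence scanning.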
Potency is the fitted concentration of half-maximal effect.

SMILES | re-replication activation | Potency
Oc1ccc(Br)cc1/C=N/Nc1ccccn1 |  | 9.2 µM (active)
CC1=C(C)CC(C(=O)NNC(=O)c2csc3c2CCC(C(C)(C)C)C3)C(C(=O)O)C1 (configuration not stated) |  | 29.1 µM (active)
CCCOc1ccc(C(=O)C(CCC(CNCC)C(=O)c2ccc(OCCC)cc2)CNCC)cc1 (configuration not stated) |  | 9.2 µM (active)
Cc1cc([N+](=O)[O-])c(=O)[nH]c1C | -0.856% | 
COc1cc(OC)cc(C(=O)NC(C(=O)N2CCC2)C(C)C)c1 (configuration not stated) | -7.72% | 
COc1ccccc1C1C2=C(COC2=O)Nc2cc3c(cc21)OCO3 (configuration not stated) | -28% | 
COc1ccc(/C=N/NS(=O)(=O)c2ccc(NC(C)=O)cc2)cc1 | 1.07% | 
O=C1C[C@@H]2c3c(cccc3CN1Cc1ccccc1)C[C@@H](O)[C@H]2O | -3% | 
COc1ccc(/C=C/C(=O)Nc2ccc(C)cc2)cc1S(=O)(=O)N1CCOCC1 | -2.91% | 
COc1ccc(-c2ccc(Nc3ccc(S(=O)(=O)N4CCCC4)cc3)nn2)cc1OC | 6.25% | 
COc1cccc(NC(=O)CSc2nnc(C3CCCCC3)n2N)c1 | -7.72% | 
Oc1c(C(c2ccccn2)N2CCOCC2)ccc2cccnc12 (configuration not stated) | 17.7% | 
COc1ccc(-c2cc(-c3ccc(N)cc3)nc(N)c2C#N)cc1OC |  | 23.1 µM (active)
COc1ccccc1CCNC(=O)C(=O)NCCC1CCCCN1S(=O)(=O)c1cccs1 (configuration not stated) | -550% | 
COC(=O)c1ccc(CSc2nc3ccccc3c(=O)n2-c2cccc(OC)c2)o1 | -0.0715% | 
COc1ccccc1NC(=O)C1=C(C)Nc2nc3ccccc3n2C1c1cccs1 (configuration not stated) |  | 4.11 µM (active)
NS(=O)(=O)c1ccc(CCNC(=O)c2ccc(Cl)c(S(=O)(=O)N3CCCCCC3)c2)cc1 | 0.904% | 
O=C(COC(=O)c1c2c(nc3ccccc13)CCCC2)c1ccc(Br)s1 | -0.727% | 
CC(C)(C)c1nnc2sc(SCC(O)=C(C#N)c3nc4ccccc4[nH]3)nn2c1=O | -1.77% | 
CCN(C[C@H]1N[C@@](CC)(C(=O)OC)[C@H]2C(=O)N(C)C(=O)[C@@H]12)C(=O)Nc1ccc(F)cc1 | -61.2% | 
O=C(Nc1nnc(Cc2ccc(Cl)cc2)s1)c1ccncc1 | -27.9% | 
CN(NC(=O)c1ccccc1F)c1nc(C(F)(F)F)nc2ccccc12 |  | 0.517 µM (active)
COc1ccc(CCNC(=O)c2ccc(NC(=O)CC3SC(N4CCCCC4)=NC3=O)cc2)cc1OC (configuration not stated) | -35% | 
O=C(Nc1ccc(S(=O)(=O)N2CCOCC2)cc1)C1CCN(S(=O)(=O)c2ccc(Cl)cc2)CC1 | -12% | 
Cc1ccc(SCC(=O)N2CCN(c3ccc(F)cc3)CC2)cc1 | 2.77% [at 1.84 µM] | 

SMILES | re-replication activation | Potency
C[C@H](NC(=O)OC(C)(C)C)c1nnc(SCC(=O)Nc2ccc(Br)cc2)o1 | -0.601% | 
C[C@H]1CN([C@@H](C)CO)C(=O)Cc2cc(NS(C)(=O)=O)ccc2O[C@@H]1CN(C)CC1CC1 | -2.55% | 
N#Cc1c(N)n(CCOC(=O)c2ccc(Cl)cc2)c2nc3ccccc3nc12 |  | 20.6 µM (active)
COc1ccc(/C=C(\C#N)c2c[nH]c3ccccc23)cc1 |  | 18.4 µM (active)
O=C(NCC1CCCO1)c1cc2c([nH]c3ccccc32)c(-c2ccc(F)cc2)n1 (configuration not stated) | 4.34% | 
CC(C)(C)OC(=O)C[C@@H]1C/C=C\C[C@@H](CC(=O)N(CCO)Cc2ccccc2)C(=O)N[C@H](Cc2ccccc2)COC1=O | -1.83% | 
O=C(NCCC1CCCCN1S(=O)(=O)c1cccs1)C(=O)Nc1ccc(F)cc1F (configuration not stated) |  | 11.2 µM (active)
COc1ccccc1-n1c(CNC(=O)c2ccccc2)nnc1SCC(=O)Nc1nnc(C)s1 | -1.1% | 
O=C(COC(=O)c1ccncc1)Nc1ccc2c(c1)OCO2 | -2.98% | 
COc1ccccc1-c1cc(C(=O)NCCCn2ccnc2)no1 | -8.25% | 
Cn1cncc1COC(=O)c1ccc(Cl)cc1 | -12.1% | 
Cc1cc(NC(=O)c2cc3ccccc3o2)no1 | -4.96% | 
COc1ccc(C)cc1NC(=O)CN1c2cccc3cccc(c23)S1(=O)=O | 4.22% | 
Cc1ccc(C)c(N2CCN(C(=O)CCc3nc(-c4cccc(C(F)(F)F)c4)no3)CC2)c1 | -5.4% | 
c1ccc2cc3c(NCCN4CCOCC4)ccnc3cc2c1 |  | 10.3 µM (active)
CCOC(=O)c1c(C)[nH]c(C)c1S(=O)(=O)N(C)CC(=O)Nc1ccccc1C | -3.39% | 
Cc1noc(C)c1C(=O)OC(C)C(=O)Nc1ccc2c(c1)OCO2 (configuration not stated) | -9.61% | 
COc1ccccc1CNC(=O)c1ccc(Cl)c(S(=O)(=O)N2CCCC2)c1 | -7.01% | 
Cc1ccccc1N1CCN(CCCOc2ccc3c(C)cc(=O)oc3c2)CC1 | 2.23% | 
O=C(Nc1nnc(Cc2ccccc2)s1)c1cnccn1 | -0.0264% | 
CC(=O)Nc1ccc(NC(=O)COC(=O)C2CCC(C(C)(C)C)CC2)cc1 (configuration not stated) | -11.3% | 
N#Cc1cc([N+](=O)[O-])ccc1NC(=O)COC(=O)c1cnccn1 | -0.55% | 
Cc1nnc2n1N=C(c1ccccc1)CS2 | -5.77% | 
O=C(CSc1nc2ccccc2c(=O)n1Cc1ccc(F)cc1)NCC1CCCO1 (configuration not stated) | -1.49% | 
Cc1ccc(S(=O)(=O)N(C)C2(C)CCS(=O)(=O)C2)cc1 (configuration not stated) | -6.3% | 

SMILES | re-replication activation | Potency
CCOC(=O)C1=C(CN2CCCCCC2)NC(=O)NC1c1cccc([N+](=O)[O-])c1 (configuration not stated) | -5.96% | 
O=C(c1nnc(-c2ccc(Cl)cc2)o1)C1CCCC1 | -1.19% | 
CC(C)Cc1nnc(N)s1 | -5.57% | 
Cc1ccc(C2=Nc3c(ccc4ccccc34)C(c3ccncc3)=NN2)cc1 |  | 18.4 µM (active)
Cc1ccsc1C(=O)OCC(=O)NCCc1ccccc1 | 1.54% | 
Cc1ccccc1N1CCN(C(=O)c2cccnc2)CC1 | 16.6% | 
COC(=O)COc1cccc2c(=O)n(CC(=O)NCCc3ccc(OC)c(OC)c3)ccc12 | 0.74% | 
CCNC(=O)CSc1nc(-c2ccccc2)cs1 | 2.29% | 
Cc1cccc(C2=N/C(=C/c3cccs3)C(=O)O2)c1 |  | 4.61 µM (active)
CCOc1ccc(-n2c(SCC(=O)Nc3cc(C(=O)O)ccc3Cl)nc3ccccc3c2=O)cc1 | -13.2% | 
c1ccc(-n2nnnc2N2CCOCC2)cc1 | -0.759% | 
CC(OC(=O)c1cc2ccccc2[nH]1)C(=O)N(C)c1ccccc1 (configuration not stated) | 4.01% | 
COc1ccc(CNC(=O)COC(=O)C2=Cc3ccccc3OC2)cc1 | 2% | 
O=C(Cc1ccc(Cl)c(Cl)c1)Nc1ccc(SC(F)F)cc1 | 2.53% | 
COc1cccc(C(=O)Nc2ccc(N3CCN(C(=O)c4ccco4)CC3)cc2)c1 |  | 18.4 µM (active)
CS(=O)(=O)c1ccc(C(=O)NNC(=O)c2cccs2)cc1 | -2.57% | 
CC[C@]1(C(=O)OC)[C@H]2C(=O)N(Cc3ccccc3)C(=O)[C@H]2[C@H]2CN=C(SCc3ccc(C#N)cc3)N21 | -4.58% [at 9.22 µM] | 
CN(c1ccccc1)S(=O)(=O)c1ccc(C(=O)N2CCN(c3ccccc3Cl)CC2)cc1 | 1.06% | 
Cc1ccc(C(C(=O)NCC2CCCO2)N(C(=O)c2snc(C(N)=O)c2N)c2ccc(C(C)C)cc2)o1 (configuration not stated) |  | 18.4 µM (active)
O=C1CC(C(=O)O)NC(=S)N1 (configuration not stated) | -8.61% | 
Cc1ccc(CNC(=O)CCNC(=O)Cn2ccc3ccccc3c2=O)cc1 | 9.14% | 
Cc1nn(C)cc1/C=N/NC(=O)c1sc2ccccc2c1Cl | -4.27% | 
COCC(C)n1c(SCC(=O)NC2CCCCC2C)nc2ccccc2c1=O (configuration not stated) | 3.05% | 
COc1ccc(CCNC(=O)COC(=O)Cc2ccccc2F)cc1 | -13.5% | 
CN(C)CCCn1c(N)c(C#N)c2nc(C#N)c(C#N)nc21 |  | 16.4 µM (active)

SMILES | re-replication activation | Potency
C=CC[C@H](CC(=O)OC(C)(C)C)C(=O)OC[C@H]1CCCN1C(=O)[C@H](CC=C)CC(=O)N(CCO)Cc1ccccc1 | -12.8% | 
O=C(NCC1CCCCC1)NCC1CCCCC1 | 5.1% | 
Oc1ccc(-c2nc3ccccc3nc2-c2ccc(O)cc2O)c(O)c1 | -1.54% | 
COc1ccc2nc(N3C(=O)C(O)=C(C(=O)c4ccco4)C3c3ccco3)sc2c1 (configuration not stated) | -4.84% | 
COc1ccccc1N1CCN(C(=O)c2ccc(Cl)c(S(=O)(=O)N3CCCC3)c2)CC1 | 3.04% | 
Cc1ccc(-c2nn(-c3ccc(F)cc3)cc2C(=O)NCC(c2cccs2)N2CCOCC2)cc1 (configuration not stated) |  | 23.1 µM (active)
CCc1cc2c(=O)n(-c3ccccc3)c(SCC(=O)O)nc2s1 |  | 18.4 µM (active)
COC(=O)c1ccccc1NC(=O)Cc1ccccc1OC | 4.59% | 
O=C(NCCc1ccccc1)c1cccc(NC(=O)c2ccccc2)c1 | -30.1% | 
CCc1c(Nc2ccccc2C)nc(N)[nH]c1=O | -0.657% | 
O=C(N[C@H]1C/C=C\C(c2cccc(F)c2)N(Cc2ccccc2)C(=O)C1)OCC1c2ccccc2-c2ccccc21 (some centres not stated) | 2.59% | 
O=C(CN1CCN(S(=O)(=O)/C=C/c2ccccc2)CC1)NC(=O)NCc1ccco1 | 2.96% | 
Cc1ccc(NC(=O)Cn2cnc3c(OCc4ccccc4)ncnc32)cc1C | 8.76% | 
N#CCc1ccc(OC(=O)c2cccnc2)cc1 | -4.49% | 
CCc1ccc(OCC(=O)NCC(c2ccc(Cl)cc2)N2CCCCC2)cc1 (configuration not stated) |  | 9.2 µM (active)
Cc1cc(-c2n[nH]c(=S)n2/N=C/C(Br)=C/c2ccccc2)n[nH]1 |  | 6.51 µM (active)
S=c1[nH]nc(-c2cccs2)n1/N=C/c1cccs1 | -91% | 
O=C(N/N=C/c1cccc(O)c1)c1cc2c(ccc3ccccc32)o1 | 7.96% | 
COC1=CC(=O)OC(c2ccc(OC)cc2)C1 (configuration not stated) | -1.64% | 
COc1ccc(C(=O)N2CC3(C)CC2CC(C)(C)C3)cc1OC (configuration not stated) | 27.6% | 
CCc1ccc(C(=O)C(C)OC(=O)CN2C(=O)NC3(CCCC3)C2=O)cc1 (configuration not stated) |  | 3.26 µM (active)
Cc1[nH]c2ccc(C(=O)N3CCN(C)CC3)cc2c1C | -8.89% | 
